The record followed here is the supplement of paper PMC11732987, “Enantioselective OTUD7B fragment discovery through chemoproteomics screening and high-throughput optimisation” (Communications Chemistry, 2025).

Unmarked numbers belong to inactive results.

Assay in all cases: log2 ratio of Biotin-Ahx-Ub-VS probe labelling (fragment/DMSO); higher = less target engagement (more negative = stronger competition), active = hit call of the paper (q ≤ 0.05, log2 ratio ≤ -1)
Common to all, as to settings: compound concentration: 200 uM; treatment time: 3 h

One test addresses T1, USP19 (UniProt O94966).
T1 sequence (whole entry): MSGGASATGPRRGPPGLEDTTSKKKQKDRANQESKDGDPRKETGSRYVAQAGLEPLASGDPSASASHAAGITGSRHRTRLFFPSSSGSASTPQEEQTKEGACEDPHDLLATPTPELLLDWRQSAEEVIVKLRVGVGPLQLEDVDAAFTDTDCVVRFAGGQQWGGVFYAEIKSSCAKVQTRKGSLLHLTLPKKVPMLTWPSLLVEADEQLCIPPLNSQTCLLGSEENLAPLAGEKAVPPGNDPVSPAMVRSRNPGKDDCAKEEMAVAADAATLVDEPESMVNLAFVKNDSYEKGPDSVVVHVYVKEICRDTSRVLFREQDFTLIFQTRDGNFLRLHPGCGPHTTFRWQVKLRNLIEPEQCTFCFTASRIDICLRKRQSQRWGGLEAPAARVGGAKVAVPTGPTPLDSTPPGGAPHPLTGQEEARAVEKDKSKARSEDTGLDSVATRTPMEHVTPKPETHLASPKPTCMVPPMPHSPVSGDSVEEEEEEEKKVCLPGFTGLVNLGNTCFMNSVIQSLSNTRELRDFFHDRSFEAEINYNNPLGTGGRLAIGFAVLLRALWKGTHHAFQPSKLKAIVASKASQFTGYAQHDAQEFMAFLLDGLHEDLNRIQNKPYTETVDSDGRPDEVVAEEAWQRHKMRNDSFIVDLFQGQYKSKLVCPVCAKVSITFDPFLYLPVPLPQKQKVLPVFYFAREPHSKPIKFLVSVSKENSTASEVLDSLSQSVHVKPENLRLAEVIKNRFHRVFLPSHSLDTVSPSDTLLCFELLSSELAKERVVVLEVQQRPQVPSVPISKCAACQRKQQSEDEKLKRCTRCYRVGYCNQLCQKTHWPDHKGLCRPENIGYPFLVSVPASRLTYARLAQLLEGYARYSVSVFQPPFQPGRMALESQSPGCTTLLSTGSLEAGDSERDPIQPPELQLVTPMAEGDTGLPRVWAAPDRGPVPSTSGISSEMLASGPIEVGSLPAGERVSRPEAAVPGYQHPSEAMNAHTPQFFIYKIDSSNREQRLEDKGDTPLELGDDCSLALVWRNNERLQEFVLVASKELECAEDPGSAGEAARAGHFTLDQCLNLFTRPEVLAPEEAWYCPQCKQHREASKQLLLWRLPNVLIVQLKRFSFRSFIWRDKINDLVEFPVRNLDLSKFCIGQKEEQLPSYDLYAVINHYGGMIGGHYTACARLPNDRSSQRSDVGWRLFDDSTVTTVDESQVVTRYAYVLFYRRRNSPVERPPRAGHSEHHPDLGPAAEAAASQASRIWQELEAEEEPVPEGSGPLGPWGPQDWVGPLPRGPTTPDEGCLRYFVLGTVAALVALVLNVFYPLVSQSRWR
An outline of the steps:
(§1)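 HEK293T lysate, 495 µg per sample in Tris/CHAPS/IGEPAL buffer with protease inhibitors, was treated in triplicate with fragment at 200 µM or vehicle for 3 h and then with Biotin-Ahx-Ub-VS at 0.5 µM final for 1 h. Labelled DUBs were NeutrAvidin-enriched, digested with LysC and trypsin, and run by diaPASEF LC-MS/MS. Spectronaut label-free quantities were global-median-normalised, and values are average log2 fragment/vehicle ratios by unpaired t-test on proteins with ≥2 unique peptides.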

The target of the next test is T2, USP22 (UniProt Q9UPT9).
T2 sequence (whole entry): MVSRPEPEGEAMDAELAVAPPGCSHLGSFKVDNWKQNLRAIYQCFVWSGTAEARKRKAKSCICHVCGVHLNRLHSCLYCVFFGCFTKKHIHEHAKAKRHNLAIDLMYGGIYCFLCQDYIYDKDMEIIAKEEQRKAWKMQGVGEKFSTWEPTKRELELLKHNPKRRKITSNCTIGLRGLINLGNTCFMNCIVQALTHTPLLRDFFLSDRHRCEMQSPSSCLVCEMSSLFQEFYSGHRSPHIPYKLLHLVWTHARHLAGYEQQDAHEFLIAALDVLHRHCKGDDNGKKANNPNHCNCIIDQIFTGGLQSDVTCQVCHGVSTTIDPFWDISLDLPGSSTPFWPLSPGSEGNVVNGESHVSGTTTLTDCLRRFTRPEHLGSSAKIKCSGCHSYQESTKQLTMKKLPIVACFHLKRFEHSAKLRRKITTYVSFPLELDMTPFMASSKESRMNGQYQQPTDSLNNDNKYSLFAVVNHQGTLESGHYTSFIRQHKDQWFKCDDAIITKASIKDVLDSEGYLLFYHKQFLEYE
The method in brief: as §1

The next test deals with USP24 (UniProt Q9UPU5). The method in brief: as §1
USP24, sequence (Q9UPU5 whole entry): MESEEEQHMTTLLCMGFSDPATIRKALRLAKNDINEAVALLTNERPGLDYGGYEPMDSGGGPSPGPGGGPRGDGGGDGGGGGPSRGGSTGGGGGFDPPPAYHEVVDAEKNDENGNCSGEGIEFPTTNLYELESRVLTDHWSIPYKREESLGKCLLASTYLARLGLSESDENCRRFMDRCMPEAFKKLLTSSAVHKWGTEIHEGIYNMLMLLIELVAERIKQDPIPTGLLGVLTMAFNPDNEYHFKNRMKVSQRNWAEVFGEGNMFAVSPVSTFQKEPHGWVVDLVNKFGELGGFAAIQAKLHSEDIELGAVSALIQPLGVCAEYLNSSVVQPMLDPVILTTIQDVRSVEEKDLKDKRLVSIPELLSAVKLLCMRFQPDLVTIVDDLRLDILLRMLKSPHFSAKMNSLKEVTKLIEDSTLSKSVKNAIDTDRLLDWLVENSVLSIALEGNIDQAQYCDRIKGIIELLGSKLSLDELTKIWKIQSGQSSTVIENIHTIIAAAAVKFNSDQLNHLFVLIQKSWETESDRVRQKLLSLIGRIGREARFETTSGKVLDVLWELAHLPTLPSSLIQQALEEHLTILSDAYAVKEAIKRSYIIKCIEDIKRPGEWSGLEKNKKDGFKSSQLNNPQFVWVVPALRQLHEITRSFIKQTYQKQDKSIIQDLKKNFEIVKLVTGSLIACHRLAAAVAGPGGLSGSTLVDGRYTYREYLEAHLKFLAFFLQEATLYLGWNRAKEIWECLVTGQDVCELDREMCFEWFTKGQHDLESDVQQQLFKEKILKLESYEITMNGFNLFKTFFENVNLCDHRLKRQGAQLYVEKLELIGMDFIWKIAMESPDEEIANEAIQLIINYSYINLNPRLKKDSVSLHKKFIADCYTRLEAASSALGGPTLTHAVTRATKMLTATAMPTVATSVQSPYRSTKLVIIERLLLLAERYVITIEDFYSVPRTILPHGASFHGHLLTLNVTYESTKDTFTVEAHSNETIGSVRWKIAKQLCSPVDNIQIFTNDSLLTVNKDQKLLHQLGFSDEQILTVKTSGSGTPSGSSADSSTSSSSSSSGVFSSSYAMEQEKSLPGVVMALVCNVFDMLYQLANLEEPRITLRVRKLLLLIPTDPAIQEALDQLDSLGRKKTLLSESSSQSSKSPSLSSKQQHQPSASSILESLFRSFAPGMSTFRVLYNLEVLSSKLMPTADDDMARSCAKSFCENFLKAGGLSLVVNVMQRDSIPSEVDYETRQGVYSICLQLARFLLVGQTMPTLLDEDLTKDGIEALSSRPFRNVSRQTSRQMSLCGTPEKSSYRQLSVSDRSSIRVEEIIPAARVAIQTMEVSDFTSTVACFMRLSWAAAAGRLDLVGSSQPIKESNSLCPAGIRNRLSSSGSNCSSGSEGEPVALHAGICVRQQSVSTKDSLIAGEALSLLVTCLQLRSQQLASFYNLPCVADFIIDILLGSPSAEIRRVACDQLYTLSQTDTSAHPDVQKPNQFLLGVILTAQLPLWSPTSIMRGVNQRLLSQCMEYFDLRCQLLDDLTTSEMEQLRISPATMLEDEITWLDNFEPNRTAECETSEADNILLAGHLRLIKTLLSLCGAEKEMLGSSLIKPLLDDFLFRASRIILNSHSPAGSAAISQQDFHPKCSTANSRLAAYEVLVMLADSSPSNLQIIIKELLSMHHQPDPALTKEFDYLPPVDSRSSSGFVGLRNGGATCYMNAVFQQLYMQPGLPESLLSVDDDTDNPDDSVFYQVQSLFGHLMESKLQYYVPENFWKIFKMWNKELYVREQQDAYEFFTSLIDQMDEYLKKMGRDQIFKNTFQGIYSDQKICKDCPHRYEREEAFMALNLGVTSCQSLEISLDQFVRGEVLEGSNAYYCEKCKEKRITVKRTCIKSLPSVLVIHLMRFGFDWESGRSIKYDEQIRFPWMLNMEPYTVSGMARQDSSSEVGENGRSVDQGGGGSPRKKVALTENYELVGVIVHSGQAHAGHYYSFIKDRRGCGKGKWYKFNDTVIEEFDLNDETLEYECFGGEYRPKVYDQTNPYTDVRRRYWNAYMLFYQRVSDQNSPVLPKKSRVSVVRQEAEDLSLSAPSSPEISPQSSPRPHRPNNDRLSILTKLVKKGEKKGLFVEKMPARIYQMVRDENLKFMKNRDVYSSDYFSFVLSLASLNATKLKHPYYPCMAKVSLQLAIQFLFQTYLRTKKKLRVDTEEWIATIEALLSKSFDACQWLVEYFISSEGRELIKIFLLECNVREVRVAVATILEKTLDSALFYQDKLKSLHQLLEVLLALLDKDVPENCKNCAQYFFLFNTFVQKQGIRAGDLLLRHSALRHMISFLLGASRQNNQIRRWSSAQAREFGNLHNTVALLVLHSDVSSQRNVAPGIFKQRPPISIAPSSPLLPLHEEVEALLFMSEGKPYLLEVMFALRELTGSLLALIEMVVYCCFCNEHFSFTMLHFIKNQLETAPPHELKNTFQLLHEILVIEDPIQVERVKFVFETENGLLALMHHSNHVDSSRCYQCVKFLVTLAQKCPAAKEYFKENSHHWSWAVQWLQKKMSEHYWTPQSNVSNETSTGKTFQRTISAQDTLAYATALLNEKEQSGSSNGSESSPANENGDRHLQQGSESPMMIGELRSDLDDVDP
The next test has as its target T3, USP25 (UniProt Q9UHP3).
T3 sequence (whole entry): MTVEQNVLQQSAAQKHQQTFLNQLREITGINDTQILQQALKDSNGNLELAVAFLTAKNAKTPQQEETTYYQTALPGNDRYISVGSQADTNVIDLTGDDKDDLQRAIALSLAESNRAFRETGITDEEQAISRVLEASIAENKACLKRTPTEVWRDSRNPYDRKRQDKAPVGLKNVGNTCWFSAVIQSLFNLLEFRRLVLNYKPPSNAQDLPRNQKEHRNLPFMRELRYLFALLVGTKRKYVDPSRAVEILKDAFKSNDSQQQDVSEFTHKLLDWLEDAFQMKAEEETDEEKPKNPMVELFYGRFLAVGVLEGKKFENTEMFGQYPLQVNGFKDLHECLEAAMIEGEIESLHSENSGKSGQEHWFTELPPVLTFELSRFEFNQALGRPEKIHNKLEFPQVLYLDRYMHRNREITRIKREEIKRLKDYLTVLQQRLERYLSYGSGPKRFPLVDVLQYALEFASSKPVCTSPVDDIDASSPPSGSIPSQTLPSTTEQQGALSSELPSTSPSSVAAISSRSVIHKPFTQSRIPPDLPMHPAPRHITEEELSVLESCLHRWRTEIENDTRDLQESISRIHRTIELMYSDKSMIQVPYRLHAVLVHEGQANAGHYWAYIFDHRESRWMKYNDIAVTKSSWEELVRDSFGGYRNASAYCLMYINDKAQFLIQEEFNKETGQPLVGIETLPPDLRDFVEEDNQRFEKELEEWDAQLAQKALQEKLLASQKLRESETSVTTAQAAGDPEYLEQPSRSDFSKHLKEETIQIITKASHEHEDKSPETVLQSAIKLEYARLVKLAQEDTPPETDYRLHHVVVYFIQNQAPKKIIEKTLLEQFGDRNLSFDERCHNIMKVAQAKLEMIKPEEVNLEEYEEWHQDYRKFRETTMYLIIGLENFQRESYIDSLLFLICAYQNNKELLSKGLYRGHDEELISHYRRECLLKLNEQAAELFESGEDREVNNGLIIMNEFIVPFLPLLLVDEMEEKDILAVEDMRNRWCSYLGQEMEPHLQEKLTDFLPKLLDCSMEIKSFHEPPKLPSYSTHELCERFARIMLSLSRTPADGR
An outline of the steps: as §1

The target of another test is T4, USP28 (UniProt Q96RU2).
T4 sequence (whole entry): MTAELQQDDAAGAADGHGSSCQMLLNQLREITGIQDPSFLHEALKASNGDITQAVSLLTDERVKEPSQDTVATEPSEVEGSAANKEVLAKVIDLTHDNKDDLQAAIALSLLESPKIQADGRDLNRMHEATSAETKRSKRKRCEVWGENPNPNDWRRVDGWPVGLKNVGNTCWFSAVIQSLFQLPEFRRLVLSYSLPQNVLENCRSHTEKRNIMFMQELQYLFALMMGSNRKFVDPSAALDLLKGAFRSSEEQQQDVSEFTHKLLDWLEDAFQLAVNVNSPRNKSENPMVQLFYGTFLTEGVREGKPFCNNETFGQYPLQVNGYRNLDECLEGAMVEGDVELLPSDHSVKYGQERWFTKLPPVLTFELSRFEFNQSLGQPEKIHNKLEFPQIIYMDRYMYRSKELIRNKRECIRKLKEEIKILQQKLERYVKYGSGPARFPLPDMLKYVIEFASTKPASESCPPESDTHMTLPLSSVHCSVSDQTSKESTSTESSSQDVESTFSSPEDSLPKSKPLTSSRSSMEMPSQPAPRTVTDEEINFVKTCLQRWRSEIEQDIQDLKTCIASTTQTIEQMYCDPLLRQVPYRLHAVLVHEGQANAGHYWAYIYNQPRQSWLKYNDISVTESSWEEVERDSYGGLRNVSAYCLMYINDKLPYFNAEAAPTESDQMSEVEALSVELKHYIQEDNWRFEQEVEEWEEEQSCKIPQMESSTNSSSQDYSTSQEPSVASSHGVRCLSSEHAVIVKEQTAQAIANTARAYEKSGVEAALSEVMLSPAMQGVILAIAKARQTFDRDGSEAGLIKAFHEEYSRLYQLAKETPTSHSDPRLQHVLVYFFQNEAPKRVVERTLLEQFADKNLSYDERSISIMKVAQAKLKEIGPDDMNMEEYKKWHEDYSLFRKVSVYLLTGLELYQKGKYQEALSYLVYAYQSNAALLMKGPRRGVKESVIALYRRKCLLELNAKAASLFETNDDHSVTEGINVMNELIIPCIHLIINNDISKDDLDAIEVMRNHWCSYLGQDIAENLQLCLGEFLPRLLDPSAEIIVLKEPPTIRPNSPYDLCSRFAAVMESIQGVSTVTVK
The method in brief:
as §1

`COc1ccc(Cl)cc1NC(=O)CCl`: the “log2 ratio of Biotin-Ahx-Ub-VS probe labelling” value with USP19 is -0.52; with USP22, -0.388; with USP24, -1.54 (active); with USP25, -0.784; with USP28 it was -0.959.
